Compound activity deposited in PubChem by National Center for Advancing Translational Sciences (NCATS).
This excerpt belongs to a sample that is enriched for hits.
Marburg entry inh – blocks Marburg virus binding to or entry into cells. Marburg virus pseudotyped entry inhibition, cell reporter. Potency, µM (series often up to 37.8 µM), hits mostly inhibitors. 300,000 compounds, 1.8% hits. AID 540276; calls by dose curve; tested in HEK293 cells
Cycloheximide cs – affects cycloheximide protein synthesis inhibition readout, counter-screen. cell reporter, cycloheximide protein synthesis inhibition counterscreen. max response, %. 300,000 compounds, 12% hits. AID 2314; in the data active = max response mostly above about 13%, no sharp cut-off; inactive = mostly below about 14%; note: read at 38.3 µM for the half of the compounds with a filed dose
Shiga toxin inh – inhibitors of Shiga toxin in Vero cells | Vero cells, Shiga toxin protein synthesis inhibition reporter | inhibition, % at 38.7 µM | 290,000 compounds, 9.2% hits | AID 2315; in the data active = inhibition mostly above about 28%, no sharp cut-off; inactive = mostly below about 43%
Lassa entry inh – blocks Lassa virus binding to or entry into cells | AID 540256 | Potency, µM (top dose mostly 37.9 µM), hits mostly inhibitors | Lassa virus pseudotype entry inhibition, cell reporter | 300,000 compounds, 1.2% hits; calls by dose curve; tested in HEK293 cells; note: nearly all actives have a fitted effect of over 50% in size
VACV mCherry inh – inhibitors of vaccinia virus infection (mCherry reporter signal) | Vaccinia virus mCherry reporter infection, fluorescence | Potency, µM (titrated, usually from 36.5 µM), hits mostly inhibitors | 310,000 compounds, 0.63% hits; calls by dose curve; tested in A549 cells; note: nearly all actives have a fitted effect of over 35% in size
VACV Venus inh – vaccinia inhibition (Venus reporter). Vaccinia virus Venus reporter expression, fluorescence. 330,000 compounds, 0.46% hits. Potency, µM (doses to about 36.5 µM), usual class: inhibitors; calls by dose curve; tested in A549 cells; note: nearly all actives have a fitted effect of over 30% in size
Numbers stand for hits; - = inactive; ? = inconclusive; . = no result shown; + = active, no number.

SMILES	Marburg entry inh	Cycloheximide cs	Shiga toxin inh	Lassa entry inh	VACV mCherry inh	VACV Venus inh
Cc1cc(C)c(NC(=S)NC(=O)c2ccc(-c3ccccc3)cc2)c(C)c1	?	-	-	8.9µM	-	-
COc1ccc(-c2nc(CSc3nncn4c3cc3oc(C)cc34)c(C)o2)cc1	.	.	.	-	-	-
CCCOc1ccc(-c2c(=O)n(O)c3ccccc3[n+]2[O-])cc1	?	29	.	-	-	-
O=C(CCNC(=O)c1ccco1)Nc1nc(-c2ccccc2)cs1	-	.	.	?	-	-
C/C(=N\NC(=O)COc1ccc(C(C)(C)C)cc1)c1ccc(N2CCOCC2)cc1	-	24.0	-	1.3µM	.	.
Cc1ccc(C(N)=Nc2ccccc2)cc1	.	15.9	-	.	-	-
Cc1ccc(/C=C/c2ccc3cccc(O)c3n2)s1	?	58	95	?	?	-
Cc1cccc(-c2cnn(-c3cccc([N+](=O)[O-])c3)c2N)c1	-	22.3	-	-	-	-
Cc1cccc(NC(=O)c2onc3c2CCCC3)c1C	?	33	116	-	.	-
O=c1c2c3c(sc2n(CCN2CCCCC2)c(=O)n1Cc1ccco1)CCCCC3	16µM	-	-	-	.	.
COc1ccc(NC(=O)C(c2cc3c(cc2[N+](=O)[O-])OCO3)N(C)c2ccccc2)cc1 (stereo unspecified)	-	19.3	-	?	-	-
O=C(CN1CCN(Cc2ccc(Cl)cc2)C1=O)NCCCN1CCOCC1	.	-	-	.	-	-
COc1ccc(C(=O)Nc2ccc(/C(C)=N/NC(=O)c3ccncc3)cc2)cc1	.	26.1	-	.	.	.
CC(=O)c1c(C)[nH]c(C(=O)Nc2ccccn2)c1C	-	44.1	52.4	-	-	-
COc1ccc(C(=O)/C=C/c2ccc(OC)c(O)c2)c(F)c1	?	67.8	61.4	-	-	-
Cn1c2ccc(CC(=O)O)cc2c2cc(CC(=O)O)ccc21	-	-	-	-	-	-
COC(=O)/C(C#N)=C/c1c[nH]c2ccccc12	?	37.3	102.9	-	-	-
O=C(CN1CCOCC1)N/N=C/c1ccco1	?	-	-	-	-	-
Cn1ccnc1C(OC(=O)c1ccccc1)C(F)(F)F (stereo unspecified)	.	-	-	.	.	.
Cc1cccc(OCCCC(=O)Nc2ccc(N(C)C)cc2)c1	-	84.2	121.9	-	-	-
Cc1nc2sc(C(c3ccco3)N3CCc4ccccc4C3)c(O)n2n1 (stereo unspecified)	-	.	.	-	-	-
CN1CCN(C(=O)/C=C/c2ccc(Cl)c(Cl)c2)CC1	-	37	-	?	-	-
COc1ccc(-c2nc3nc(C)cc(Nc4ccc(C(C)=O)cc4)n3n2)cc1	?	.	.	-	?	-
Cc1cccc(NC(=O)CSCC(=O)N2CCN(Cc3ccc4c(c3)OCO4)CC2)c1	?	.	.	?	-	-
Cc1ccc(-c2nn(-c3ccccc3)cc2/C=N/NC(=O)CSc2nnc(C)n2-c2ccccc2)cc1	-	35.8	54.4	?	.	?
SMILES	Marburg entry inh	Cycloheximide cs	Shiga toxin inh	Lassa entry inh	VACV mCherry inh	VACV Venus inh
CCOc1ccccc1-c1cc(C(=O)N/N=C/c2cccnc2)c2ccccc2n1	5.6µM	.	.	?	-	-
COc1ccc(C(=O)COC(=O)c2nn(C)cc2Cl)cc1	?	14.8	69.3	?	-	-
C=CCN1C(=O)[C@@]2(CC(C)=CC[C@@H](C)O2)c2c(Br)cccc21	-	.	.	.	.	.
CCC(NC(=O)Nc1cc(OC)ccc1OC)c1c(-n2cccc2)sc2c1CCN(CC)C2 (stereo unspecified)	.	.	.	-	-	-
NC(=O)Nc1sc(-c2ccc(F)cc2)cc1C(N)=O	.	17	-	.	.	.
CCOc1ccc(C(=O)c2cn(CC(=O)Nc3cc(OC)cc(OC)c3)c3ccc(F)cc3c2=O)cc1	-	.	.	-	-	-
NC(Cc1ccc(Cl)cc1)c1csc(NC(=O)NCC2CCCCC2)n1 (stereo unspecified)	.	.	.	.	-	10µM
COc1ccc(CN2CCc3nnc(CNC(=O)c4cc(C)oc4C)n3CC2)c2ccccc12	.	.	.	.	-	-
Cc1ccc2cc(CN(Cc3ccco3)C(=O)c3cccs3)c(=O)[nH]c2c1	1.3µM	-	-	?	?	?
Cc1ccccc1-n1c2nc(=O)n(C)c(=O)c-2cc2ccccc21	-	-	-	-	-	-
c1ccc(SCc2nc(-c3ccncc3)no2)cc1	-	44	84	-	-	-
O=C(COc1ccccc1)NCC(=O)N/N=C/C=C/c1ccccc1	-	-	-	-	-	-
CC(C)(C)N1OC2CC1c1nc3ccccc3n1C2 (stereo unspecified)	.	-	-	.	-	-
Cc1cc(Cl)ccc1OCC(=O)N(Cc1ccc(N(C)C)cc1)CC1CCCO1 (stereo unspecified)	?	.	.	?	-	-
O=C(Nc1ccccc1)Oc1ccccc1	-	-	-	?	-	-
COc1ccc(S(=O)(=O)N(C)c2ccc(C(=O)N3CCN(c4ccccc4)CC3)cc2)cc1OC	-	-	-	-	?	-
O=C(OCC(=O)N1CCOCC1)c1ccc(Cl)cc1[N+](=O)[O-]	-	24	47	?	-	-
NC(=S)N/N=C/C=C/c1ccccc1	-	-	-	-	1µM	0.79µM
Cc1cccc(C)c1OCC(O)Cn1nnc2ccccc21 (stereo unspecified)	-	15.9	-	-	.	-
Cc1ccc(/C(N)=N/OC(=O)c2ccc(Cl)cc2Cl)cc1	7.1µM	82	92	?	-	-
O=C(/C=C/c1ccccc1)NC1CCS(=O)(=O)C1 (stereo unspecified)	?	-	-	-	-	-
O=C(Nc1cc(Cl)ccc1Cl)C1Cc2ccccc2O/C1=N\O (stereo unspecified)	-	-	-	-	-	-
Cc1ccc(O)c(-c2cc(-c3cccc(F)c3)n[nH]2)c1	?	24.2	-	?	.	.
Fc1ccc(Oc2cnc3ccccc3n2)cc1	-	-	39.2	-	-	-
O=C1NC(=S)CN1c1ccccc1	.	-	-	.	.	.
SMILES	Marburg entry inh	Cycloheximide cs	Shiga toxin inh	Lassa entry inh	VACV mCherry inh	VACV Venus inh
COCCn1c(-c2ccccc2)c(C)n2c3c(=O)n(C)c(=O)n(C)c3nc12	?	.	.	-	-	-
Cc1cc(C(=O)COC(=O)C2CCN(C(=O)c3ccc(Cl)cc3)CC2)c(C)n1CC1CCCO1 (stereo unspecified)	-	66.1	99.9	-	-	-
O=C(c1c(Cl)cccc1Cl)N1CCN(c2ccccn2)CC1	-	-	-	-	.	.
Cc1cc(C)n(CC(O)COc2ccccc2[N+](=O)[O-])n1 (stereo unspecified)	?	28	-	-	-	-
C/C(=C\C(=S)Nc1ccccc1)Nc1cccc2ccccc12	?	41.5	68.2	-	-	-
CCc1sc(-c2cc3ccc(O)cc3oc2=O)nc1-c1ccc(C)cc1	.	.	.	.	-	-
O=C(O)c1cc(-c2ccc(Cl)s2)[nH]n1	-	-	-	-	-	-
COCCCNc1ccn2nc(-c3ccccc3)cc2n1	.	.	.	.	-	-
CCc1ccc(CNC(=O)c2ccc3c(c2)c(C)c(C)n3Cc2ccccc2)cc1	.	.	.	-	-	-
FC(F)(F)c1cnc(COc2cc(Cl)cc(Cl)c2)c(Cl)c1	-	-	-	-	-	-
O=C(Cc1ccc([N+](=O)[O-])cc1)NNC(=O)c1ccc2c(c1)OCO2	.	-	-	.	.	.
